Experimental data reported in PubChem BioAssay (NCATS).
Results filed as inconclusive are left out. Some of the results follow. Active and inactive are the calls of the source. Unless noted, the call rests on the fitted dose curve; in most records, active means well fitted curve in the direction sought with a large enough effect; inconclusive means small, poorly fitted or top-dose-only effect, or another doubt; inactive means no such curve, though single readings can be large; an effect the other way counts as inactive or inconclusive.

How the values were obtained:
[1] = target: Rap guanine nucleotide exchange factor 3 (Homo sapiens) (UniProt O95398); assay: Confirmatory qHTS for antagonist of cAMP-regulated guanine nucleotide exchange factor 3 (EPAC1) (AID 1645880); conditions: EPAC1 Rap1B-BODIPY-GDP exchange, fluorescence; activity, negative = inhibition: at 115 µM (top of the series); further: nearly all actives have a fitted effect of over 55% in size; further: potency means the concentration at half of the fitted maximal effect;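 on activity, negative = inhibition: plate controls were DMSO only for no effect and full effect of the ATA control for full effect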
Rap guanine nucleotide exchange factor 3 (Homo sapiens), sequence (O95398 whole entry, looked up): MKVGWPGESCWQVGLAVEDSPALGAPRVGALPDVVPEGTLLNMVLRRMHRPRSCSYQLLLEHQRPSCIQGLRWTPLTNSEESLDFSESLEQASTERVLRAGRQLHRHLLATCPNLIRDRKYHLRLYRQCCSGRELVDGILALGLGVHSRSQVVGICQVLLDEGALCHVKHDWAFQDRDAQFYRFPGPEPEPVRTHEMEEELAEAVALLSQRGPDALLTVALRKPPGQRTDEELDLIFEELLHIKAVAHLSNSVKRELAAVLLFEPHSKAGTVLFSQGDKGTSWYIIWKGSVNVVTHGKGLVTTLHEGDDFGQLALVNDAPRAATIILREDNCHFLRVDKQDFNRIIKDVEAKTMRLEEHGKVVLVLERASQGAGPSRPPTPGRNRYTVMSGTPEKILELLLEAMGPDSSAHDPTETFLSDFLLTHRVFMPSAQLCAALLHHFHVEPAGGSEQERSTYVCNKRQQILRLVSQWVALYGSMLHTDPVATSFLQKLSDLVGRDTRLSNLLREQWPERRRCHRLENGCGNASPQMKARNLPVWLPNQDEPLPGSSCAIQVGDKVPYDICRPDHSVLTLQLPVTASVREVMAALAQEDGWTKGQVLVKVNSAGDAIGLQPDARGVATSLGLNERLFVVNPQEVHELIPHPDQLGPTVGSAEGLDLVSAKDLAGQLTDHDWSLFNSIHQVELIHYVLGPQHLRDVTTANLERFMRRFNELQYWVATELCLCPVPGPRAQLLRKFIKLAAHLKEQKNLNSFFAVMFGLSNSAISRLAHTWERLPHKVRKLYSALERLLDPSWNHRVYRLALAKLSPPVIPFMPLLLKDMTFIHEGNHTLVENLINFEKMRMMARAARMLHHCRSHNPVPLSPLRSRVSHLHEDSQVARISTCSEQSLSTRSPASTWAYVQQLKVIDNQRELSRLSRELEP
In short: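 Nucleotide exchange uses 100 nM EPAC1, 250 nM RAP1B-BODIPY-GDP and 50 uM GDP, with compounds in a concentration-titration series. After 5 min at room temperature, fluorescence (480 nm ex/540 nm em) is read every 5 min for 30 min. Data are normalized to control ATA and DMSO.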

[2] = target: Rap guanine nucleotide exchange factor 3 (Homo sapiens) (UniProt O95398); assay: Confirmatory qHTS for agonist of cAMP-regulated guanine nucleotide exchange factor 3 (EPAC1) (AID 1645881); further: nearly all actives have a fitted effect of over 75% in size; further: potency means the concentration at half of the fitted maximal effect;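 on activation: EPAC1 catalysed release of BODIPY-GDP from Rap1B seen as fluorescence loss; 100% = effect of cAMP agonist control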
[3] = target: Rap guanine nucleotide exchange factor 4 (Homo sapiens) (UniProt Q8WZA2); assay: Confirmatory qHTS for agonist of cAMP-regulated guanine nucleotide exchange factor 4 (EPAC2) (AID 1645884);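 further: nucleotide exchange releases bodipy-GDP from Rap1 and this lowers its fluorescence; nearly all actives have a fitted effect of over 65% in size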; further: potency means the concentration at half of the fitted maximal effect; on activation: on the % scale 0 is the no-effect control and ±100 the full control effect
Rap guanine nucleotide exchange factor 4 (Homo sapiens), sequence (Q8WZA2 whole entry, looked up): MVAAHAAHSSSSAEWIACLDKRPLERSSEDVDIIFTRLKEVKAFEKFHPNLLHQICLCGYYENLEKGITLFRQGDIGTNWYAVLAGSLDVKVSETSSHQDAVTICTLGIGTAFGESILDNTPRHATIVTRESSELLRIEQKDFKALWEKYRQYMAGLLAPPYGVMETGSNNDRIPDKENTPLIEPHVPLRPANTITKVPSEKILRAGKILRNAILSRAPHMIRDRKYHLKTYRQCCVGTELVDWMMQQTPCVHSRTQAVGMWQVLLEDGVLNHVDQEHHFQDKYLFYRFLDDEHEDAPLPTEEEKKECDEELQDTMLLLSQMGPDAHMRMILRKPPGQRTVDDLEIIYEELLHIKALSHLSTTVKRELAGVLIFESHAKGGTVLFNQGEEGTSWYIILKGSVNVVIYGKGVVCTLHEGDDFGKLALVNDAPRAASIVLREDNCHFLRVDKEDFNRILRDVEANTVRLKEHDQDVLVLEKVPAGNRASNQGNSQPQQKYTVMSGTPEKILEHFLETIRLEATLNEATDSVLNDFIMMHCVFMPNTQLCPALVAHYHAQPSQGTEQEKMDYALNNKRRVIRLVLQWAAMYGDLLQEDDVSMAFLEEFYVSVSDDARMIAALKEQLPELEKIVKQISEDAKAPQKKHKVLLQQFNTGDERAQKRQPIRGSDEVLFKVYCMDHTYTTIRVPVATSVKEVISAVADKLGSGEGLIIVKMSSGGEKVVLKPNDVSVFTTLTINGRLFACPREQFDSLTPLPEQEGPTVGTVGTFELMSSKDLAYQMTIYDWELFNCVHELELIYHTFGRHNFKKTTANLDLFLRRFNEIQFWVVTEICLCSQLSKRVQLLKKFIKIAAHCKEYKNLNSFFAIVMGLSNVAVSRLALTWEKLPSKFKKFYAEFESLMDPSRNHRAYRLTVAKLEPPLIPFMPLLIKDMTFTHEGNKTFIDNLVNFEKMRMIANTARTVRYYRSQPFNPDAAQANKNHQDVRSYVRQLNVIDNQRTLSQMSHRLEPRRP

[4] = target: Rap guanine nucleotide exchange factor 3 (Homo sapiens) (UniProt O95398); assay: Counterscreen qHTS for agonist of cAMP-regulated guanine nucleotide exchange factor 3 (EPAC1) (AID 1645889); further: nearly all actives have a fitted effect of over 40% in size; further: potency means the concentration at half of the fitted maximal effect; on activation: % of control where 0% means no effect
In short: (§1)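 Rap1B-BODIPY-GDP 250 nM + GDP 50 uM; cpds 7-pt, final 9.74 nM–152 uM (activator mode) or from 7.32 nM upwards (inhibitor mode); RT; FI 480/540 nm at 5 and 30 min, then ± cAMP, reread.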

[5] = target: Tumor susceptibility gene 101 protein (Homo sapiens) (UniProt Q99816); assay: qHTS Assay for Iinhibitors of HIV-1 Budding by Blocking the Interaction of PTAP/TSG101: Hit Validation (AID 651600); further: potency means the concentration at half of the fitted maximal effect; nearly all actives have a fitted effect of over 70% in size
Tumor susceptibility gene 101 protein (Homo sapiens), sequence (Q99816 whole entry, looked up, the tested form may be a part): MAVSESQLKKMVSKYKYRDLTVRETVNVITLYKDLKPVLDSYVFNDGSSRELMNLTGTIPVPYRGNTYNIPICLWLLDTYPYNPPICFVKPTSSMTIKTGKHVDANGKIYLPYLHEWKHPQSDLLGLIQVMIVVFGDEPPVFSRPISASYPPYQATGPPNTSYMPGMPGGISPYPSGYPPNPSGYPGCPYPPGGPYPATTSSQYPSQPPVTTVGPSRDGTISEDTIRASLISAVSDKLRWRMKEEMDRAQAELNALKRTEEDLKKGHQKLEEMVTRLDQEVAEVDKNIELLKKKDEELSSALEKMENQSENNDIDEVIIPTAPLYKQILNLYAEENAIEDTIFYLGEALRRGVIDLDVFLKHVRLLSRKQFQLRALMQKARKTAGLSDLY
In short: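 Fluorescence polarization binding assay: Tsg101 binding domain (10 uM final) pre-dispensed with compounds, then FITC-labeled PTAP-motif peptide (50 nM final) added; 20 min at r.t. in HEPES pH 7.5 buffer with NaCl, Tween 20, EDTA, TCEP.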

[6] = target: Rap guanine nucleotide exchange factor 3 (Homo sapiens) (UniProt O95398); assay: Counterscreen qHTS for antagonist of cAMP-regulated guanine nucleotide exchange factor 3 (EPAC1) (AID 1645888);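 further: fluorescence loss as bound BODIPY-GDP is released from Rap1B; % of control where 0% means no effect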
In short: as §1

[7] = target: Cytochrome P450 3A4 (Homo sapiens) (UniProt P08684); assay: qHTS Assay for Inhibitors and Substrates of Cytochrome P450 3A4 (AID 884); further: potency means the concentration at half of the fitted maximal effect; nearly all actives have a fitted effect of over 50% in size
Cytochrome P450 3A4 (Homo sapiens), sequence (P08684 whole entry, looked up): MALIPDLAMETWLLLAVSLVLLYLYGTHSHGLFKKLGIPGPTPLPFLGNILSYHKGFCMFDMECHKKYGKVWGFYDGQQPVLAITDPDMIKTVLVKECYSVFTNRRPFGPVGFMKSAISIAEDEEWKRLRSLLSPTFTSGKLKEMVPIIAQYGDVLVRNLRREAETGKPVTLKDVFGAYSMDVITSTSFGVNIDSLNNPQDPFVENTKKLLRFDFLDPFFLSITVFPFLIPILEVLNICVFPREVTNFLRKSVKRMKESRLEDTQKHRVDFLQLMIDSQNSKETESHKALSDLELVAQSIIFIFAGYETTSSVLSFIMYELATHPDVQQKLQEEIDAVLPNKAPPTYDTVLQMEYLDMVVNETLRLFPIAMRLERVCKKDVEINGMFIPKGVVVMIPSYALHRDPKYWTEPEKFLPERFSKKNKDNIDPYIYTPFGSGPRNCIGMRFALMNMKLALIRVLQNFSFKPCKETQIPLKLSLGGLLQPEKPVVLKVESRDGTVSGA
In short: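 20 nM human CYP3A4 with 25 uM Luciferin-PPXE (at KM) in 200 mM KPO4, preincubated 10 min with compound; NADPH regeneration started a 60 min RT reaction. Luciferin detected by luminescence, normalized to 57 uM ketoconazole as full inhibition.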

[8] = target: Cytochrome P450 3A4 (Homo sapiens) (UniProt P08684); assay: qHTS Assay for Activators of Cytochrome P450 3A4 (AID 885); further: nearly all actives have a fitted effect of over 65% in size
In short: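 Quantitative HTS format: compounds preincubated with 20nM human CYP3A4 and Luciferin-PPXE substrate at KM, reaction started by NADPH regeneration, stopped after 60 min, luciferase luminescence read 20 min later.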

[9] = target: DNA polymerase eta (Homo sapiens) (UniProt Q9Y253); assay: qHTS for Inhibitors of Polymerase Eta: Confirmatory Assay for Cherry-picked Compounds (AID 720502); conditions: Pol eta primer extension, TAMRA/BHQ fluorescence, 10 min; further: potency means the concentration at half of the fitted maximal effect
DNA polymerase eta (Homo sapiens), sequence (Q9Y253 whole entry, looked up): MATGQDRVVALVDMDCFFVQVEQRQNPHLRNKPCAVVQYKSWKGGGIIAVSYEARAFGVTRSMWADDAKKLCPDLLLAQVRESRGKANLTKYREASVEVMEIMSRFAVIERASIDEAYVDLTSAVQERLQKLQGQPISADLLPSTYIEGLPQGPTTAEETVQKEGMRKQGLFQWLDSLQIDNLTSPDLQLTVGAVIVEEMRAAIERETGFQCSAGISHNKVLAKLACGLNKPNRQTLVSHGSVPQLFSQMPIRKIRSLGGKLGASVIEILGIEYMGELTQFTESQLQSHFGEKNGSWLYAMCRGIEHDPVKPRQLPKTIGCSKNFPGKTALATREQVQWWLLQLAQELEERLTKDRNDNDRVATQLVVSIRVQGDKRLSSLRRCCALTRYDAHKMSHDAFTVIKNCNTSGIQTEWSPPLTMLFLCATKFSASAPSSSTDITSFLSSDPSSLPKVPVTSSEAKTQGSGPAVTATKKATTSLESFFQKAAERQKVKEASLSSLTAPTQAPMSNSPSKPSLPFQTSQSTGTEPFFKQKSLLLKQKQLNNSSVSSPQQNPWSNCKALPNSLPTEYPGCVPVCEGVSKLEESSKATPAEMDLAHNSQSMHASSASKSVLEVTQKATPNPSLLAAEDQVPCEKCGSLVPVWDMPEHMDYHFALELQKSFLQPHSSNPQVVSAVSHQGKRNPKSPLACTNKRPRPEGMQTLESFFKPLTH
In short: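 Plates with 10 nM enzyme and compound stood 15 min at room temperature before substrate addition (50 nM final). Displacement of the TAMRA reporter from the BHQ-2 template was tracked for 10 min.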

[10] = Stat Signaling Pathway (AID 446; active means well fitted curve in either direction with a large enough effect, not every such curve was filed as active;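 further: ME-180 cervical cancer cells given 40 pM IL-6 alongside compound; SIE-controlled beta-lactamase reporter measured as 460/530 nm FRET emission ratio; on the % scale 0 is the no-effect control and ±100 the full control effect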)
In short: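 IL-6/STAT signaling read in ME-180 cells via an SIE beta-lactamase reporter. Stimulus was 40 pM IL-6 (its AC50) for 5 hrs, so both activation and inhibition register.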

[11] = target: Glucocorticoid receptor (Homo sapiens) (UniProt P04150); assay: GR-GFP Redistribution (AID 450;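 active means compounds whose dose series gives a full or clear partial fitted curve of increased nuclear translocation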; further: potency means the concentration at half of the fitted maximal effect); conditions: U2OS GR-GFP nuclear translocation, laser cytometry, 2 h
Glucocorticoid receptor (Homo sapiens), sequence (P04150 whole entry, looked up): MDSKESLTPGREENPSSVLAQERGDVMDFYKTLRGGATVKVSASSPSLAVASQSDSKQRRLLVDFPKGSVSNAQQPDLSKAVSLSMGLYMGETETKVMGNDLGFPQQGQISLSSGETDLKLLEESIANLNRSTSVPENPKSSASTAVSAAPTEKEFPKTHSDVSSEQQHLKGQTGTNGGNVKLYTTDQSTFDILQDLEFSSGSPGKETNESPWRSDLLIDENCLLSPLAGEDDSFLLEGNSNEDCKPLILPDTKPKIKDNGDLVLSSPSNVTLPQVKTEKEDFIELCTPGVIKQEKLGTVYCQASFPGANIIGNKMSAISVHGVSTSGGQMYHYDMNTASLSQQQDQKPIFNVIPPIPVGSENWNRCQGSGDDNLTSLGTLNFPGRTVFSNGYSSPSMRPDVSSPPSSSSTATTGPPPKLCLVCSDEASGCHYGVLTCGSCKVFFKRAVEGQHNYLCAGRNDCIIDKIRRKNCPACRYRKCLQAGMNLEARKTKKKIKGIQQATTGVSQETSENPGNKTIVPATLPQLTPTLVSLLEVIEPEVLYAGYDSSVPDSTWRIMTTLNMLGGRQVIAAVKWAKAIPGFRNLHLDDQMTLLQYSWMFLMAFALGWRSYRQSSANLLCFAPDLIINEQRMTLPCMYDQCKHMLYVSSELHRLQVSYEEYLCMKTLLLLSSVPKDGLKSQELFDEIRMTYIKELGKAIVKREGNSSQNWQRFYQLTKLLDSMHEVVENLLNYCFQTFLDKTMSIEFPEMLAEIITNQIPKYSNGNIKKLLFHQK

Cc1nc(S/C(=C/c2ccc(-c3cc(Cl)ccc3C)o2)C(=O)O)n[nH]1
inactive: Potency [2] | Potency [3] | Potency [4]
active: Potency [1] 26.9 µM

O=C(O)Cc1ccc(C(=O)c2ccc(Cl)cc2Cl)s1
inactive: Potency [1] | Potency [2] | Potency [3] | Potency [4]

CCOC(=O)/C(C#N)=C\c1ccc(N2CCN(C/C=C/c3ccccc3)CC2)cc1
inactive: Potency [1] | Potency [6]
active: Potency [5] 20.6 µM | Potency [2] 79.4 µM | Potency [3] 100 µM | Potency [4] 70.8 µM

CC(C)Cn1c(N)c(C(=O)COC(=O)c2cc(-c3ccco3)nc3ccccc23)c(=O)n(C)c1=O
inactive: outcome [8] | Potency [2] | Potency [3] | Potency [6] | Potency [4]
active: Potency [7] 15.8 µM | Potency [1] 30.1 µM

CCOC(=O)C(Cc1ccc(Cl)cc1Cl)c1ccno1 (centres undefined)
inactive: Potency [1] | Potency [2] | Potency [3] | Potency [4]

C[C@@H]1CN([C@@H](C)CO)C(=O)Cc2cc(NC(=O)C3CCCCC3)ccc2O[C@H]1CN(C)S(=O)(=O)c1ccccc1
inactive: Potency [1] | Potency [2] | Potency [3] | Potency [4]

C=CCn1c(SCc2cc([N+](=O)[O-])cc3c2OCOC3)nc2cc(C(=O)O)ccc2c1=O
inactive: Potency [2] | Potency [3] | Potency [4]
active: Potency [1] 75.7 µM

Cc1cc(C(=O)N/N=C/c2ccc(O)c([N+](=O)[O-])c2)c(C)n1-c1ccc(F)cc1
active: Potency [9] 75.7 µM | Potency [1] 42.6 µM
inactive: Potency [2] | Potency [3] | Potency [6] | Potency [4]

COc1cc(Br)cc(C(=O)N2CCc3ccccc32)c1OC
inactive: Potency [1] | Potency [2] | Potency [3] | Potency [4]

CCOC(=O)C1(Cc2ccccc2)C(=O)Nc2ccccc21 (centres undefined)
inactive: Potency [1] | Potency [2] | activation [3] 2.58% [at 17.1 µM, percent relative to cAMP agonist control] | activation [4] 32.7% [at 30.8 µM]

COCCCNC(=O)C(C#N)c1nc2ccccc2nc1N1CCN(Cc2ccccc2)CC1 (centres undefined)
inactive: outcome [10] | Potency [11] > 20.6 µM | Potency [2] | Potency [3] | Potency [6] | Potency [4]
active: Potency [1] 75.7 µM
